SMILES strings stand for the structures. Values without a mark were called inactive. Results filed as inconclusive are left out. Activity calls are given as the source filed them. Unless noted, calls come from the whole dose curve; as a rule, active = well fitted curve in the direction sought with a large enough effect; inconclusive = small, poorly fitted or top-dose-only effect, or another doubt; inactive = no such curve, though single readings can be large; an effect the other way counts as inactive or inconclusive.

Assay [1] concerns the target Lysosomal acid glucosylceramidase (Homo sapiens) (UniProt P04062). The experiment in a line: Glucocerebrosidase-p2 (AID 348; in the data active = potency below about 10 µM; note: potency is the fitted concentration of half-maximal effect). The following applies: purified GBA, blue fluorogenic substrate, 40 min. A digest of the protocol: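 Normal human glucocerebrosidase (0.2 nM) with blue fluorogenic substrate (80 uM final) in citrate/phosphate pH 5.9 with 10mM sodium taurocholate, 0.01% tween-20; 40 min RT, NaOH/glycine stop; fluorescence Ex 365/Em 440; AC50 from a titration from 0.6 nM upwards.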

Assay [2] in a line: AP1 Signaling Pathway (AID 357; active = well fitted curve in either direction with a large enough effect, not every such curve was filed as active;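 note: ME-180 reporter cells stimulated with EGF at its EC50 level; % is set by controls: 0 for no effect and ±100 for the full control effect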). As to conditions: ME-180 AP-1-bla reporter, EGF-induced, beta-lactamase ratio, 5 h; at 7.69 µM (top of the series) unless noted. An outline of the steps:
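AP-1-bla ME-180 cells, Opti-MEM + 0.5% dialyzed FBS, plated overnight 37 °C. Cpd titration + EC50 EGF, 5 h 37 °C. CCF4 2.5 h RT; ex 405, em 460/530 ratio → %activity, AC50.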

Assay [3] deals with Cytochrome P450 1A2 (Homo sapiens) (UniProt P05177). The experiment in a line: p450-cyp1a2 (AID 410; calls by dose curve; note: potency is the fitted concentration of half-maximal effect). As to conditions: recombinant CYP1A2, luciferin-ME demethylation, luminescence; series mostly up to 57 µM. A digest of the protocol: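 20nM CYP1A2, 100uM Luciferin-ME (=Km), 100mM KPO4; cpd 10 min RT; +NADPH regen, 60 min RT; stop/detect 20 min; luminescence. Normalized to furafylline 57 uM = full inhibition.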
Chain of Cytochrome P450 1A2 (Homo sapiens) (P05177 whole entry, looked up): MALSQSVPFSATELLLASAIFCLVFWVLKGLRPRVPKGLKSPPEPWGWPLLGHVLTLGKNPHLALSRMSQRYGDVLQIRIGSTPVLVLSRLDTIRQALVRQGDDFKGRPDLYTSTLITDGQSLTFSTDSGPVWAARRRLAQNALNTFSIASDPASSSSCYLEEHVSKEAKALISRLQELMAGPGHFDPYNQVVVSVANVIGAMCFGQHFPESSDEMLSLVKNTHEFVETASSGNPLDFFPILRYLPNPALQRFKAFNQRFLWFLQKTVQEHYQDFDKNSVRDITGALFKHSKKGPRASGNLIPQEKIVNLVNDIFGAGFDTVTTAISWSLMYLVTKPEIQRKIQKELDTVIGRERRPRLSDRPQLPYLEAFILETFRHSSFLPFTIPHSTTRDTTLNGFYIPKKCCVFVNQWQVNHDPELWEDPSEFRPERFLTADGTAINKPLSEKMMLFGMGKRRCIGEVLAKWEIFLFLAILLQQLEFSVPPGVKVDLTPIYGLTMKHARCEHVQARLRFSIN

Assay [4] is described as follows: NFAT Signaling Pathway (AID 444; active = well fitted curve in either direction with a large enough effect, not every such curve was filed as active;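 note: carbachol stimulus at about its EC50 of 1 µM final; % is set by controls: 0 for no effect and ±100 for the full control effect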). The following applies: Jurkat NFAT-bla M1, carbachol, beta-lactamase ratio, 5 h; at 7.69 µM (top of the series) unless noted. A digest of the protocol:
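Jurkat cells carrying an NFAT-driven β-lactamase reporter and co-transfected muscarinic M1 receptor were treated with compound plus carbachol (1 uM final, an EC50 level) for 5 h at 37 °C. CCF4 loading followed for 1 h at RT; 460/530 nm ratio gave %activity.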

The nature of assay [5]: Stat Signaling Pathway (AID 446; active = well fitted curve in either direction with a large enough effect, not every such curve was filed as active;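 note: ME-180 cervical cancer cells given 40 pM IL-6 alongside compound; SIE-controlled beta-lactamase reporter measured as 460/530 nm FRET emission ratio; % is set by controls: 0 for no effect and ±100 for the full control effect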). As to conditions: ME-180 SIE beta-lactamase reporter, IL-6 stimulated, 5 h; at 7.69 µM (top of the series) unless noted. An outline of the steps:
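Emission at 460 and 530 nm (excitation 405 nm) reports SIE-controlled beta-lactamase in ME-180 cells. Cells received compound with 40 pM IL-6 for 5 hrs at 37 C; data scaled between 300 pM IL-6 and 125 nM JAK-inhibitor controls.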

The target in assay [6] is Glucocorticoid receptor (Homo sapiens) (UniProt P04150). The experiment in a line: GR-GFP Redistribution (AID 450;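 active = compounds whose dose series gives a full or clear partial fitted curve of increased nuclear translocation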; note: potency is the fitted concentration of half-maximal effect). As to conditions: U2OS GR-GFP nuclear translocation, laser cytometry, 2 h.
Chain of Glucocorticoid receptor (Homo sapiens) (P04150 whole entry, looked up): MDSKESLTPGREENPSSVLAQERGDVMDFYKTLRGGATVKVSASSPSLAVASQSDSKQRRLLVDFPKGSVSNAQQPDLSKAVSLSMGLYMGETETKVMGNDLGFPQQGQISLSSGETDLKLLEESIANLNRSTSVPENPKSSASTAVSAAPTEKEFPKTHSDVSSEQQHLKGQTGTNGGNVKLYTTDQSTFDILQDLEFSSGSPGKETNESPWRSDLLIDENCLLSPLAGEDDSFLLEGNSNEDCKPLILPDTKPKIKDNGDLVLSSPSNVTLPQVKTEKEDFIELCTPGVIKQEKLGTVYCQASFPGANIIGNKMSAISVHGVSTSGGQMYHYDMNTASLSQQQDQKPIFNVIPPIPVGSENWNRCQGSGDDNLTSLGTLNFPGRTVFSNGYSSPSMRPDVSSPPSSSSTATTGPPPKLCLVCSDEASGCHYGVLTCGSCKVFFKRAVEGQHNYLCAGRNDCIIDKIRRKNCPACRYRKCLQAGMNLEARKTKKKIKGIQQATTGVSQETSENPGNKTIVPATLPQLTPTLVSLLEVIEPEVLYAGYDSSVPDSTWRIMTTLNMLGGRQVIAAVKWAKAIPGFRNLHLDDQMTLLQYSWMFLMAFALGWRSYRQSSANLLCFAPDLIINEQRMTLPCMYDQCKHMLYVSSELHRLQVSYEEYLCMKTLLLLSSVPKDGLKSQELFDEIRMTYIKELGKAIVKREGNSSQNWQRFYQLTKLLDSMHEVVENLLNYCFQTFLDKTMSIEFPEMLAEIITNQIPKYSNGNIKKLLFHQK
Assay [7] has the same target. The experiment in a line: GR-EFC Redistribution (AID 451; calls by dose curve; note: potency is the fitted concentration of half-maximal effect). As to conditions: CHO-K1 GR-EFC translocation, beta-gal luminescence, 2 h. An outline of the steps:
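CHO-K1 cells stably expressing nuclear-localized β-gal enzyme acceptor and GR fused C-terminally to the enzyme donor fragment; ligand-driven nuclear translocation restores β-gal by complementation. Compounds titrated up to 46 uM final, 2 h at 37 °C; luminescence read.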

The target in assay [8] is Mitogen-activated protein kinase 10 (Mus musculus) (UniProt Q61831). The experiment in a line: JNK3 AlphaScreen Assay (AID 530; active = well fitted curve in either direction with a large enough effect, not every such curve was filed as active;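 note: kinase came from lysate of stimulated human HepG2 cells; signal reports phosphorylation of biotinylated GST-cJun 1-79 at Ser73 with 10 µM ATP; % is set by controls: 0 for no effect and ±100 for the full control effect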). As to conditions: JNK3 lysate, c-Jun phosphorylation; series mostly up to 57.1 µM. An outline of the steps:
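Biotinylated GST-cJun(1-79) served as substrate for JNK3 in HepG2 lysates stimulated with IL-1beta and TNF-alpha. ATP was 10 uM final, pH 7.6. Ser73 phosphorylation was quantified by AlphaScreen (680 nm excitation).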
(Bead proximity is the source of the signal in Alpha formats.)

The target in assay [9] is 3',5'-cyclic-AMP phosphodiesterase 4B (Homo sapiens) (UniProt Q07343). Briefly: qHTS Assay for Inhibitors of PDE-IV (AID 607; active = well fitted activation curve with a large enough effect in the main read-out, with a control signal flat, not every such curve was filed as active; note: potency is the fitted concentration of half-maximal effect). The following applies: HEK293 ACTOne CNG channel cells, membrane potential fluorescence; series mostly up to 22.9 µM. A digest of the protocol:
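The readout is membrane depolarisation from a cAMP-sensing CNG channel, detected with a potential dye at ex 535/em 590. Cells were HEK293-derived (endogenous PDE-IV) at 1000 cells/well, titrated up to 22.9 uM final.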
In general terms: qHTS replaces the single test concentration by a dilution series.

Assay [10] deals with Dual specificity protein kinase CLK4 (Homo sapiens) (UniProt Q9HAZ1). The experiment in a line: qHTS Assay for Inhibitors of CDC-like Kinase 4 (ADP-FP Assay) (AID 1795). Note: % is set by controls: 0 for no effect and ±100 for the full control effect; nearly all actives have a fitted effect of over 60% in size. The following applies: Transcreener ADP fluorescence polarization; series mostly up to 50 µM. A digest of the protocol:
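Recombinant human Clk4 (6.25 nM) phosphorylated RS repeat peptide (100 uM) with 1 uM ATP in Tris pH 7.5/MgCl2/EGTA/DTT/Triton buffer for one hour. ADP was quantified by Transcreener competitive fluorescence polarization against an ADP calibration curve.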

The target of assay [11] is Ubiquitin carboxyl-terminal hydrolase 1 (Homo sapiens) (UniProt O94782). The experiment in a line: Inhibitors of USP1/UAF1: Pilot qHTS (AID 504865).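 Note: rhodamine fluorescence freed from ubiquitin-rhodamine substrate followed over time; top concentration of the series differs between compounds; % is set by controls: 0 for no effect and ±100 for the full control effect; nearly all actives have a fitted effect of over 35% in size.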 As to conditions: purified USP1/UAF1, Ub-rhodamine cleavage fluorescence; series mostly up to 54.9 µM. An outline of the steps: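 USP1/UAF1 complex (1nM) preincubated with compound 15 min at room temperature, then Ub-Rho substrate (150nM final) added. Fluorescence read kinetically at 480/540 nm, 6 reads every 60 seconds. Buffer: 50mM HEPES pH 7.8, 0.5mM EDTA, 0.1 mg/ml BSA, 1mM TCEP, 0.01% Tween-20.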
Chain of Ubiquitin carboxyl-terminal hydrolase 1 (Homo sapiens) (O94782 whole entry, looked up): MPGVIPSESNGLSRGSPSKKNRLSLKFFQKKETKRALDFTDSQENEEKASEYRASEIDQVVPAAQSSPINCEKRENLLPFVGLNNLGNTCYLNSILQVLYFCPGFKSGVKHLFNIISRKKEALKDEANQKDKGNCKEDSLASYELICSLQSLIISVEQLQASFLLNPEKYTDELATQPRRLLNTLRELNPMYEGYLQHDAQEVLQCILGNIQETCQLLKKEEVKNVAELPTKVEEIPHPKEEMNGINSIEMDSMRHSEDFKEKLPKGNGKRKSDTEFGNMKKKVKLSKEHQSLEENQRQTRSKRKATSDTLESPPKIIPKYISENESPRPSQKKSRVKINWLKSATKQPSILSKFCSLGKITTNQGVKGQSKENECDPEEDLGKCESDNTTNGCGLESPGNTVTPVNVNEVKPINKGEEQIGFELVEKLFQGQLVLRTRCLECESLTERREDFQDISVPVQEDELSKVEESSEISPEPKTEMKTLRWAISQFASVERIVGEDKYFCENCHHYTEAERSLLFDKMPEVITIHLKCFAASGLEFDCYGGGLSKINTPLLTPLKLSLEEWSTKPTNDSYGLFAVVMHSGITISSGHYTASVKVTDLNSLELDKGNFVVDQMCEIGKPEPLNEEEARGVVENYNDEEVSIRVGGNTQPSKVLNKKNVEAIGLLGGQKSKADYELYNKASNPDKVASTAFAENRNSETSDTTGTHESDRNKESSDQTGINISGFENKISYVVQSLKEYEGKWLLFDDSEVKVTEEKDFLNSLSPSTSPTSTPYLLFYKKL

The nature of assay [12]: Primary qHTS for small molecule stabilizers of the endoplasmic reticulum resident proteome: Secreted ER Calcium Modulated Protein (SERCaMP) assay (AID 1508630). Note: % is set by controls: 0 for no effect and ±100 for the full control effect. As to conditions: SH-SY5Y GLuc-SERCaMP (Gaussia luciferase released on ER calcium loss) secretion, thapsigargin, luminescence; series mostly up to 38.4 µM. An outline of the steps:
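The SH-SY5Y reporter protocol was run at 3 concentrations up to 38.3 uM (primary) or 11 concentrations (follow-up): 16 h compound, 100 nM thapsigargin for 4 h, then extracellular luciferase luminescence.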

Assay [13] concerns the target Cytochrome P450 3A4 (Homo sapiens) (UniProt P08684). The experiment in a line: qHTS Assay for Inhibitors and Substrates of Cytochrome P450 3A4 (AID 884). Note: potency is the fitted concentration of half-maximal effect; nearly all actives have a fitted effect of over 50% in size. As to conditions: recombinant CYP3A4, Luciferin-PPXE luminescence; series mostly up to 57.1 µM. A digest of the protocol: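 Luminescent readout of luciferin produced by CYP3A4 (20 nM) dealkylation of Luciferin-PPXE, 25 uM (its KM). NADPH-driven reaction ran 60 min at RT after 10 min compound preincubation; data scaled to 57 uM ketoconazole as 100% inhibition.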

Assay [14] shares this target. The experiment in a line: qHTS Assay for Activators of Cytochrome P450 3A4 (AID 885). Note: nearly all actives have a fitted effect of over 65% in size. As to conditions: recombinant CYP3A4, Luciferin-PPXE luminescence, 60 min; series mostly up to 57.1 µM. A digest of the protocol:
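Activators are scored by enhanced luminescence from CYP3A4 conversion of luciferin-PPXE (25uM, equal to KM) to luciferin, after 60 min at RT with an NADPH-regenerating system.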

Assay [15] has as its target Cytochrome P450 2C19 (Homo sapiens) (UniProt P33261). The experiment in a line: qHTS Assay for Inhibitors and Substrates of Cytochrome P450 2C19 (AID 899). Note: potency is the fitted concentration of half-maximal effect; nearly all actives have a fitted effect of over 60% in size. As to conditions: recombinant CYP2C19, luciferin-H EGE luminescence; series mostly up to 57.1 µM. An outline of the steps:
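Human CYP2C19 (5nM) with Luciferin-H EGE at 10uM (its KM) in 50mM KPO4 was preincubated with compound for 10 min at 37C. NADPH regeneration started a 60 min 37C reaction. Luciferin was read by luminescence, normalized to 57uM ketoconazole.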

Assay [16] concerns the target Dual specificity protein kinase CLK4 (Homo sapiens) (UniProt Q9HAZ1). The experiment in a line: qHTS Assay for Inhibitors of CDC-like Kinase 4 (ADP-Glo Assay) (AID 1771). Note: nearly all actives have a fitted effect of over 70% in size. Note: potency is the fitted concentration of half-maximal effect. The following applies: recombinant CLK4, ADP-Glo luminescence; series mostly up to 80 µM. A digest of the protocol:
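25 nM Clk4, 100 uM RS peptide, 1 uM ATP (final); 2 mM MgCl2, 0.5 mM EGTA, 2.5 mM DTT, 0.01% Triton X-100; 1 hr RT. ADP-Glo readout: ATP depletion 45 min, conversion/luciferase 30 min, luminescence.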

Assay [17] deals with Cytochrome P450 2C9 (Homo sapiens) (UniProt P11712). The experiment in a line: qHTS Assay for Inhibitors and Substrates of Cytochrome P450 2C9 (AID 883). Note: % is set by controls: 0 for no effect and ±100 for the full control effect; nearly all actives have a fitted effect of over 60% in size. As to conditions: recombinant CYP2C9, luciferin-H luminescence, 60 min; series mostly up to 57.1 µM. An outline of the steps: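 Human CYP2C9 (10nM) hydroxylated Luciferin-H (100uM, at its KM) to luciferin in 25mM KPO4. Compound was preincubated 10 min at 37C, then NADPH regeneration started a 60 min reaction at 37C. Luminescence was read after detection reagent, normalized to 57uM sulphaphenazole.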
Chain of Cytochrome P450 2C9 (Homo sapiens) (P11712 whole entry, looked up): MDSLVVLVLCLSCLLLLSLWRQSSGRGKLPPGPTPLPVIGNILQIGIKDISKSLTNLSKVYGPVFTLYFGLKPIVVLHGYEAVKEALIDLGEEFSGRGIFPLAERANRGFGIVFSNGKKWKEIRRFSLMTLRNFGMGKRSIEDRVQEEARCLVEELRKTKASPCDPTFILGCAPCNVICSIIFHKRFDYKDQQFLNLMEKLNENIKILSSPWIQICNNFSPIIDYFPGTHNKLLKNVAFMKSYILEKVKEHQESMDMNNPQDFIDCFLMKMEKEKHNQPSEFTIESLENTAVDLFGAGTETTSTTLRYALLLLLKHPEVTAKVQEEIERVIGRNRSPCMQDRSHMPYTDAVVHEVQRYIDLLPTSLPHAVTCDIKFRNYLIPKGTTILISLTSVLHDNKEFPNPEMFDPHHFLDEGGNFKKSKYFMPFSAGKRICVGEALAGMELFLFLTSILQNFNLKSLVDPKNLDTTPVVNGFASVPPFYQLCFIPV

Assay [18] can be described thus: qHTS Assay for Identification of Small Molecule Agonists for Hypoxia Response Element Signaling Pathway (AID 914; active = well fitted activation curve with a large enough effect in the signal ratio, with a control signal flat, not every such curve was filed as active; the % refers to the signal ratio; note: % of control where 0% means no effect). As to conditions: ME-180 (cervical carcinoma) HRE-bla reporter, beta-lactamase ratio, CoCl2, 17 h; activation: stronger effect = higher value. An outline of the steps:
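HRE-bla ME-180 cells, overnight plating in Opti-MEM with 0.5% dialyzed FBS; cpd titration + EC50 CoCl2, 17 h, 37 degrees Celsius; CCF4 2.5 h RT; 460/530 nm ratio; AC50.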

Chain of Cytochrome P450 3A4 (Homo sapiens) (P08684 whole entry, looked up): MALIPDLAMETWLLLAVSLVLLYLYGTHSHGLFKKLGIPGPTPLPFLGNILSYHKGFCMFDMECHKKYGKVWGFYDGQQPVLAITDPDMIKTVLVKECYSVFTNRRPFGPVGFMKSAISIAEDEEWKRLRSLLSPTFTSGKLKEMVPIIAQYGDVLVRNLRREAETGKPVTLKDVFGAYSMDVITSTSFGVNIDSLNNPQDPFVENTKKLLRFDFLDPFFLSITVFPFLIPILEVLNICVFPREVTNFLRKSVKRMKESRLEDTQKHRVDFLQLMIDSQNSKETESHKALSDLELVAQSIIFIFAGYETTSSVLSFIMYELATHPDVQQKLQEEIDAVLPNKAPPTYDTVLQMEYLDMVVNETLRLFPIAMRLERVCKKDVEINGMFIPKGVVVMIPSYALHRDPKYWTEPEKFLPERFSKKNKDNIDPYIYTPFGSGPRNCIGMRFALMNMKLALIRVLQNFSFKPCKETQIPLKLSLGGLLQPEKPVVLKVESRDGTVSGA
Chain of Dual specificity protein kinase CLK4 (Homo sapiens) (Q9HAZ1 whole entry, looked up): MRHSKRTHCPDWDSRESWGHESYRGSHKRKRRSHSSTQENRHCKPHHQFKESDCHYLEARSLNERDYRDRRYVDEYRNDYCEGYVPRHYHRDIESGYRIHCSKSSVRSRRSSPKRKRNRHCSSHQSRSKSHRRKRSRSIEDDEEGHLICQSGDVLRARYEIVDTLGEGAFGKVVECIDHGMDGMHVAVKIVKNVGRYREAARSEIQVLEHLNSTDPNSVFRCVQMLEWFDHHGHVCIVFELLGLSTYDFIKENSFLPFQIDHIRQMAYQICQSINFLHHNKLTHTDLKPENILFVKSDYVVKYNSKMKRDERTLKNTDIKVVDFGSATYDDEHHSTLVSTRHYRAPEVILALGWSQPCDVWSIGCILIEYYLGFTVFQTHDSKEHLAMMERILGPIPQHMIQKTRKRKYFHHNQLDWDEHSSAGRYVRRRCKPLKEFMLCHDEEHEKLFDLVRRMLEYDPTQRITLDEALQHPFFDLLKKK
Chain of 3',5'-cyclic-AMP phosphodiesterase 4B (Homo sapiens) (Q07343 whole entry, looked up): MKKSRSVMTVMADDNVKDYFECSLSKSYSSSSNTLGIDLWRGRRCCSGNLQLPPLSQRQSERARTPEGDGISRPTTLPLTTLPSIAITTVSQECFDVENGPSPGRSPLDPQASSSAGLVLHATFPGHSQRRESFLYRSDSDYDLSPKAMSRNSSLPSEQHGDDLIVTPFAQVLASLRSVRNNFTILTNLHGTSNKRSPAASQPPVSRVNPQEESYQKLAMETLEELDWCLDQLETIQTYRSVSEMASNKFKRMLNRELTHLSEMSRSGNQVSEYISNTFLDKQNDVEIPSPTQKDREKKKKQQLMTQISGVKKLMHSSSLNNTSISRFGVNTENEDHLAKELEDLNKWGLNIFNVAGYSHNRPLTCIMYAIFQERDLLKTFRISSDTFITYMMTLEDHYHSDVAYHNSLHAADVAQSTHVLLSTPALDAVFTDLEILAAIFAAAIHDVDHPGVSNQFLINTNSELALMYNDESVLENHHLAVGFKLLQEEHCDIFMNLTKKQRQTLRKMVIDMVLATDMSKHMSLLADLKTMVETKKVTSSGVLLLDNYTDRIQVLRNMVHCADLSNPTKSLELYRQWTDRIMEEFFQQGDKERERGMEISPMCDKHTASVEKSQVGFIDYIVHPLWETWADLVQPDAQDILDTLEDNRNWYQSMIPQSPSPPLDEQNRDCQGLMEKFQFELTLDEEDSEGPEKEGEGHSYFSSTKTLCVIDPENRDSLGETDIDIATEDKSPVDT
Chain of Lysosomal acid glucosylceramidase (Homo sapiens) (P04062 whole entry, looked up): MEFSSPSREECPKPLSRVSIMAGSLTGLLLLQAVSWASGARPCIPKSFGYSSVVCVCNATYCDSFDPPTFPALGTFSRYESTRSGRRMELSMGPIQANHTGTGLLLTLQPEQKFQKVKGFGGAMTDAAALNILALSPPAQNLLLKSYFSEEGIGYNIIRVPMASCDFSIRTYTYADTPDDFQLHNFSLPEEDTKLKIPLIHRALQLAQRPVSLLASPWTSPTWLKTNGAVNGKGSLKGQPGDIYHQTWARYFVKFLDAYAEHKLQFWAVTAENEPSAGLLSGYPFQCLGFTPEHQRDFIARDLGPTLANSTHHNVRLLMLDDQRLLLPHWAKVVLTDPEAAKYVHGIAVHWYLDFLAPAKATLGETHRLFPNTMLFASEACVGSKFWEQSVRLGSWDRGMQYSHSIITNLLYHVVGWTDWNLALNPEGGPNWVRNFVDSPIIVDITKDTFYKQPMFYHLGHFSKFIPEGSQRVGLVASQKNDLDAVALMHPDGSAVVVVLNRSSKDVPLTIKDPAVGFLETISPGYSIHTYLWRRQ

With `Cc1ccccc1-c1nc(N(C)C)c2ccccc2n1`, the Potency in assay [1] was greater than 11.4 µM; in assay [3], 0.631 µM (active); in [6], greater than 46 µM; in [7], greater than 46 µM. The values for the activity change, negative = inhibition in assay [2] and in assay [4] were 5.33% and -0.255%, respectively. Besides, the activity, negative = inhibition in assay [5] was 6.41%. Also, the Potency result in assay [8], in [9], in assay [10] and in assay [11] was “inactive” throughout. For the same compound, in assay [12], the outcome was inactive.
For the compound `COc1ccc(CNc2cc(-c3ccccc3OC)ncn2)c(OC)c1`, the Potency in assay [1] was greater than 11.4 µM; in [6] it was greater than 46 µM; in assay [7], greater than 46 µM; in [13] it was 6.31 µM (active); in assay [15] it was 2 µM (active). Also, the activity change, negative = inhibition was -6.46% in [2] and 17.7% in assay [4]. Besides, the activity, negative = inhibition in assay [5] is 5.25%. In addition, the Potency result in assay [8], in assay [9], in assay [14], in assay [16], in [10] and in [11] was “inactive” in each case. Moreover, the result in assay [12] was inactive.
Take `CS(=O)(=O)Nc1cccc(-c2cc(Nc3ccccc3)ncn2)c1`: the Potency in assay [1] was greater than 11.4 µM; in assay [3], 0.398 µM (active); in assay [6], greater than 46 µM; in [7], greater than 46 µM; in [16] it was 35.5 µM (active). The values for the activity change, negative = inhibition in assay [2], in assay [4] and in [17] were -27.9%, 10.9% and 56.3% [at 2.29 µM], respectively. For the same compound, the activity, negative = inhibition in [5] was 3.87%. The Potency result in assay [8], in assay [9], in [14] and in [11] was “inactive” in each case. In assay [18], the activation is -13.8%. Besides, the result in assay [12] was inactive.
As to `COc1ncc2ncc(=O)n(C3CC3)c2n1`, the Potency in assay [1] was greater than 11.4 µM; in assay [3], 10 µM (active); in assay [6] it was greater than 9.22 µM; in [7], greater than 46 µM; in [9] it was 1.58 µM (active). For the same compound, the activity change, negative = inhibition is -1.23% in [2] and -8.58% in [4]. Besides, in assay [5], the activity, negative = inhibition was 6.59%. The Potency result in assay [8], in assay [10] and in assay [11] was “inactive” throughout. In addition, in assay [12], the result was inactive.
For `CC(=O)NCCNc1ncnc2ccc(-c3ccccc3C#N)cc12`, the activity change, negative = inhibition in assay [2] was -5.09%. The Potency was 3.98 µM (active) in assay [3], greater than 46 µM in assay [6], greater than 46 µM in assay [7] and 14.1 µM (active) in [16]. Further, in assay [5], the activity, negative = inhibition was 6.69%. Also, the Potency entry in [8], in assay [9], in assay [14] and in assay [11] was “inactive” in each case. In addition, the result in assay [12] was inactive.
On to `CN(C)c1ncc2nc(CCc3ccccc3)c(=O)n(C3CC3)c2n1`, for which the Potency was greater than 11.4 µM in assay [1], 3.16 µM (active) in assay [3], greater than 9.22 µM in assay [6] and greater than 46 µM in assay [7]. Moreover, the activity, negative = inhibition in assay [5] is -4.87%. Also, the Potency entry in assay [8], in [14], in [16], in [10] and in assay [11] was “inactive” throughout. For the same compound, in assay [12], the result was inactive.

Source of the values: PubChem BioAssay (NCATS).
